One assay concerns the target Albumin (Bos taurus) (UniProt P02769). Briefly: compounds binding labelled BSA control protein – biochemical, small-molecule microarray, Alexa647 label, 635/667 nm fluorescence, artefact control for SMM control protein annotation, profiling panel (AID 1118).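 Also: score merges 667 nm emission intensity and signal-to-noise per printed compound spot.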 Particulars: BSA-A647 binding, fluorescence 635 nm, higher = more signal.
A short description of assay [1]: probe aXIP binding to arrayed compounds – biochemical, NeuroSMM set, 635/667 nm fluorescence, primary screen (AID 1119).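 Also: probe is the protein aXip251-270 applied at 1 µg/mL to compound-printed slides; binding of probe to printed compounds measured as 667 nm fluorescence plus signal to noise.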 The following applies: small-molecule microarray, higher = more signal, called active from +8 up or from −8 down.
Assay [2] is described as follows: probe aNOTCH3 binding on compound microarray – biochemical, small-molecule microarray, 635/667 nm fluorescence, primary screen (AID 1120).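 Also: probe is a biotin-tagged antibody raised against NOTCH3 rather than NOTCH3 protein; score merges spot fluorescence near 667 nm with spot signal to noise.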 Particulars: higher = more signal.
Assay [3] in a line: probe aNOTCH2 binding on compound microarray – biochemical, small-molecule microarray, 635/667 nm fluorescence, primary screen (AID 1121).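 Also: score merges feature fluorescence read at 667 nm with its signal to noise.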 The following applies: higher = more signal.
Assay [4] deals with Carbonic anhydrase 2 (Homo sapiens) (UniProt P00918). Briefly: compounds binding carbonic anhydrase 2 – biochemical, small-molecule microarray, Alexa647-labelled CAII, profiling panel (AID 1122). The following applies: CAII-A647 binding fluorescence, higher = more signal.
Assay [5] can be described thus: COS7 lysate on small-molecule microarray, probe aHis, 635 nm (AID 1123).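 Also: z-score combines 667nm fluorescence intensity with signal-to-noise per printed compound spot.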 Particulars: COS7 cell lysate, fluorescence, higher = more signal.
Assay [6] in a line: probe aLAP1 signal on lysate-treated microarray – cell lysate, small-molecule microarray, COS7 lysate, primary screen (AID 1124).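 Also: lysate comes from COS7 cells expressing LAP1 and is applied at 0.3 µg/mL; score merges spot fluorescence near 667 nm with signal-to-noise over triplicate slides.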 Particulars: probe aLAP1, fluorescence, higher = more signal.
For another assay, the system named is Sam68 (KHDRBS1). Briefly: compounds binding KHDRBS1 protein – biochemical, small-molecule microarray, 635 nm fluorescence, primary screen (AID 1125).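 Also: score merges 667 nm channel intensity with signal to noise over triplicate slides.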 The following applies: higher = more signal.
Assay [7] has as its system Chordin-like protein 2 (CHRDL2). Briefly: compounds binding chordin-like 2 – biochemical, small-molecule microarray, 635 nm fluorescence, primary screen (AID 1126).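 Also: printed compound slides probed with Chrdl2 protein at 4 µg/mL for 1 h at 4 C; score merges 667 nm emission intensity with signal to noise over three replicate slides.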 The following applies: fluorescence 635 nm, higher = more signal.
Assay [8] addresses Concanavalin-A (Canavalia ensiformis) (UniProt P02866). Nature of the assay: compounds binding concanavalin A lectin – biochemical, small-molecule microarray, Alexa647 label, 635 nm, artefact control for SMM control protein annotation, primary screen (AID 1127).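 Also: z combines 667 nm emission intensity with signal-to-noise across three replicate slides.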 Particulars: ConA-A647 binding fluorescence, higher = more signal.
The nature of assay [9]: compounds binding Alexa647 anti-His antibody – biochemical, small-molecule microarray, 635 nm fluorescence, artefact control for SMM control protein annotation, primary screen (AID 1128).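 Also: score merges feature fluorescence with signal-to-noise for each printed compound spot.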 The following applies: higher = more signal.
Assay [10] concerns Human papillomavirus type 1a E7 protein (residues 1-88). Nature of the assay: HPV1a E7 small-molecule binders, primary screen, biochemical, small-molecule microarray, residues 1-88, 635 nm (AID 1129). Particulars: small-molecule microarray binding, fluorescence 635 nm; higher = more signal.
Assay [11] deals with Focal adhesion kinase 1 (Homo sapiens) (UniProt Q05397). Briefly: PTK2 protein binding on printed compound slides – biochemical, small-molecule microarray, 635/667 nm fluorescence, BSA, DTT, primary screen (AID 1130).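 Also: composite of spot emission at 667 nm and signal to noise over triplicate slides.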 The following applies: 635 nm fluorescence, higher = more signal.
For assay [12], the system named is Fibrinogen (Alexa647-labelled). Briefly: Alexa647-fibrinogen binding to printed small molecules – biochemical, small-molecule microarray, 635/667 nm fluorescence, artefact control for SMM control-protein annotation, profiling panel (AID 1131).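 Also: z-score merges 667 nm fluorescence with per-spot signal-to-noise over triplicate slides.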 The following applies: fibrinogen-A647 binding fluorescence, higher = more signal.
Assay [13] concerns the target Follistatin (Homo sapiens) (UniProt P19883). Nature of the assay: FST protein binding to printed compounds – biochemical, small-molecule microarray, 635/667 nm fluorescence, primary screen (AID 1132). The following applies: 635 nm fluorescence, higher = more signal.
Assay [14] deals with Fibroblast growth factor 2 (Homo sapiens) (UniProt P09038). Nature of the assay: basic fibroblast growth factor binding to printed compounds – biochemical, small-molecule microarray, 635/667 nm fluorescence, primary screen (AID 1133). Particulars: FGF2, fluorescence 635/667, higher = more signal.
The nature of assay [15]: JC-1 mitochondrial potential readout, lung cancer cells – cell-based, A549, JC-1 fluorescence, basal, 24 h, 100 nL, profiling panel (AID 1138).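 Also: A549 lung adenocarcinoma cells under basal conditions with no added stimulus; test concentration not given here.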 The following applies: higher = more signal.
Another assay relates to Lefty1. Nature of the assay: Lefty1 protein binding to printed compounds – biochemical, small-molecule microarray, 635/667 nm fluorescence, primary screen (AID 1139). Particulars: fluorescence 635/667, higher = more signal.
Assay [16] relates to wheat germ agglutinin (Triticum aestivum), Alexa647-labelled. Briefly: Alexa647-WGA lectin binding to printed small molecules – biochemical, small-molecule microarray, 635/667 nm fluorescence, artefact control for SMM control-protein annotation, profiling panel (AID 1140).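 Also: score merges 667 nm feature emission with signal to noise over triplicate slides.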 The following applies: WGA-A647 binding, 635 nm fluorescence, higher = more signal.
In assay [17] the target is Luciferin 4-monooxygenase (Photinus pyralis) (UniProt P08659). Briefly: inhibition of purified Photinus pyralis luciferase – biochemical, luminescence, purified enzyme, 2006 set, primary screen (AID 1141).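 Also: cell-free assay with purified firefly luciferase at 100 ng per well in PBS; test concentration not given here.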 The following applies: purified firefly luciferase, SteadyGlo luminescence, 30 min; higher = more signal, called active from +8 up or from −8 down.

Structures are written as SMILES. Activity calls are given as the source filed them.

Sequence of Concanavalin-A (Canavalia ensiformis) (P02866 whole entry, looked up): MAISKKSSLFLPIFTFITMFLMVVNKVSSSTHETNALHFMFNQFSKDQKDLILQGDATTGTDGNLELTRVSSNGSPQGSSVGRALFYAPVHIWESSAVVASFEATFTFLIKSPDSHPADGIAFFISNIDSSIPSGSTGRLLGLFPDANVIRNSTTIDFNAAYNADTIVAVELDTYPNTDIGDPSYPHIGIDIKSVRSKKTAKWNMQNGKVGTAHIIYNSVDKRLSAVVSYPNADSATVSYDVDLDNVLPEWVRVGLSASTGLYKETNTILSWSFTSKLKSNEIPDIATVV
Sequence of Fibroblast growth factor 2 (Homo sapiens) (P09038 whole entry, looked up): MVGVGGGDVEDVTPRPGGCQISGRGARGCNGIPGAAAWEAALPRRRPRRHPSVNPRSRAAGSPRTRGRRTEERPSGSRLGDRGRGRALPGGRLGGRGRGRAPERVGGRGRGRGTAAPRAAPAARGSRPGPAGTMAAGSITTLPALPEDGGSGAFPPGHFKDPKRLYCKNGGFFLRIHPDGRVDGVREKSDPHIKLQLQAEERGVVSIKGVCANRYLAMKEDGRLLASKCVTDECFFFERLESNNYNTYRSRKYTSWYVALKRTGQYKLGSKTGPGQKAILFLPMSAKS
Sequence of Luciferin 4-monooxygenase (Photinus pyralis) (P08659 whole entry, looked up): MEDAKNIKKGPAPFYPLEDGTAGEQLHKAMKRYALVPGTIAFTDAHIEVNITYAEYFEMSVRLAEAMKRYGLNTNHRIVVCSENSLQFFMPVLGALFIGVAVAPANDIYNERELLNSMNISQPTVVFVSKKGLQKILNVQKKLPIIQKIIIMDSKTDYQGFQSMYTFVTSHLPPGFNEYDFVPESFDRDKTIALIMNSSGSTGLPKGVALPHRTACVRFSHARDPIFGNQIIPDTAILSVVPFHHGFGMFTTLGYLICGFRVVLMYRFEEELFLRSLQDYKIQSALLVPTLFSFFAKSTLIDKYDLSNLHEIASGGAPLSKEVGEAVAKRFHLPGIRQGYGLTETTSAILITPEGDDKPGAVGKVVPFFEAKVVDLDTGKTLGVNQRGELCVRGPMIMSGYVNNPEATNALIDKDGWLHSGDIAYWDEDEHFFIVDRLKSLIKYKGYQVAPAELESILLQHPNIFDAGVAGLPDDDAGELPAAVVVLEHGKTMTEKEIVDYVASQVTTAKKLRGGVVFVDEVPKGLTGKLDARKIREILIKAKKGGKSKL
Sequence of Focal adhesion kinase 1 (Homo sapiens) (Q05397 whole entry, looked up): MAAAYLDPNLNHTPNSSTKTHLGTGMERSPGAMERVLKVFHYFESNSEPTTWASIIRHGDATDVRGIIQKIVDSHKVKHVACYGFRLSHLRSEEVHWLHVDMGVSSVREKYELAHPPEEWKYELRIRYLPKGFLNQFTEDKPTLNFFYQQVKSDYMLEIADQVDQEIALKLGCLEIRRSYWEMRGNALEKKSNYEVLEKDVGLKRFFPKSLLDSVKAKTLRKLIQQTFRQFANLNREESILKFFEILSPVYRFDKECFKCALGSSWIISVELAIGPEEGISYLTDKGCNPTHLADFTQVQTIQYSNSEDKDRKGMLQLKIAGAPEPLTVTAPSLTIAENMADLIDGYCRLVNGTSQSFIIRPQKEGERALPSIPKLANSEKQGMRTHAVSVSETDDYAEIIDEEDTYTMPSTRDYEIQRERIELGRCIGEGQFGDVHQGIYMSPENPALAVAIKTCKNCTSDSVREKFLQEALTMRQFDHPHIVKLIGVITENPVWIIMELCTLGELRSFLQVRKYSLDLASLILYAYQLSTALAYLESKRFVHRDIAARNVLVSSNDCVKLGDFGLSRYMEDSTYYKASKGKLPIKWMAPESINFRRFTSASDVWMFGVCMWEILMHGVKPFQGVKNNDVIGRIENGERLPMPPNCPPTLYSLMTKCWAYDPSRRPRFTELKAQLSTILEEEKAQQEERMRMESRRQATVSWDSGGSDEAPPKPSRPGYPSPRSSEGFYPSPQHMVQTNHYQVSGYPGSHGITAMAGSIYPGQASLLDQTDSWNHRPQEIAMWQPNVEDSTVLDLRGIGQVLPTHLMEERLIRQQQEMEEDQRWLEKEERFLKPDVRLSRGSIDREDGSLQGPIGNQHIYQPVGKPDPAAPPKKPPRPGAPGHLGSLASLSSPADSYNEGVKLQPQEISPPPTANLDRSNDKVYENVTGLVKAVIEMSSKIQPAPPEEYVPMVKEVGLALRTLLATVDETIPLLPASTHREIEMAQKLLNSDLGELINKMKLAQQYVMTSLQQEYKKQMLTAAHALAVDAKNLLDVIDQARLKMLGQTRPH
Sequence of Follistatin (Homo sapiens) (P19883 whole entry, looked up): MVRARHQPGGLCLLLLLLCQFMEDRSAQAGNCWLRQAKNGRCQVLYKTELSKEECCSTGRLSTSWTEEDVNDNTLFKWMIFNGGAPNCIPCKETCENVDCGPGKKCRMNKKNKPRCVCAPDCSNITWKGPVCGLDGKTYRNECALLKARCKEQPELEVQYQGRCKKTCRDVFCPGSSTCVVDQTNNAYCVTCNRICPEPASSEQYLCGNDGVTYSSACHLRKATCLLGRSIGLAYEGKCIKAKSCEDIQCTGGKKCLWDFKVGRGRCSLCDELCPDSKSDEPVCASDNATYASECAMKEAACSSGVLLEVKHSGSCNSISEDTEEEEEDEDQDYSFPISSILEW
Sequence of Albumin (Bos taurus) (P02769 whole entry, looked up): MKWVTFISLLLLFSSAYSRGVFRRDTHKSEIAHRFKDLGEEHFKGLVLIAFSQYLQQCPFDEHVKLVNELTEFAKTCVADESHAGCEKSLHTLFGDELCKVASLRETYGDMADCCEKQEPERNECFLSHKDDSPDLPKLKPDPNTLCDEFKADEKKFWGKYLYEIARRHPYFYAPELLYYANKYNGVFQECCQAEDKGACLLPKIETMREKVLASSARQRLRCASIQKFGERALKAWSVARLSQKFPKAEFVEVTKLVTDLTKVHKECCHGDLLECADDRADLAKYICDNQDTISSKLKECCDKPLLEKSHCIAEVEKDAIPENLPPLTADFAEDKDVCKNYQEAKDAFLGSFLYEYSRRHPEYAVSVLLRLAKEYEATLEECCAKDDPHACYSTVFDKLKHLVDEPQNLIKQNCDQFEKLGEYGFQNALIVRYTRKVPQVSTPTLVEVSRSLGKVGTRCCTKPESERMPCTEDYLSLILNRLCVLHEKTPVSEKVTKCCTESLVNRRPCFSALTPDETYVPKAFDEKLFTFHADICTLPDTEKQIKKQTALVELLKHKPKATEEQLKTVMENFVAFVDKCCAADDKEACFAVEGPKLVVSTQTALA

Turning to `[N-]=[N+]=NCc1ccccc1[C@@H]1OC(c2ccc(OCCCO)cc2)=N[C@]1(Cc1ccccc1)C(=O)N1CCOCC1`, the composite z-score in the assay with Albumin (Bos taurus) amounted to 0.923; in [2], 0.387; in assay [3], 0.34; in [4], 0.514; in assay [5], 3.06; in [6] it was 0.827. Also, the composite z-score came out at 1.32 in the assay with Sam68 (KHDRBS1); 0.766 in assay [7]; 1.16 in [8]; 2.32 in assay [9]; 1.11 in assay [10]; 0.373 in assay [11]. For the same compound, the composite z-score in [12] is 0.998; in assay [13], 1.15; in assay [14] it was 0.593; in the assay on Lefty1 it was 0.115; in [16] it was 1.26. Moreover, the composite Z-score in assay [1] is 0.0976 (inactive). Also, the z-score is 1.23 in [15] and -0.633 (inactive) in [17].
Take `COc1ccc([Si](C)(C)[C@H]2[C@H](CC(=O)N3CCC[C@H]3CO)O[C@@]3(C(=O)N(Cc4cccc(N5C(=O)COc6ccccc65)c4)c4ccccc43)[C@@H]2C)cc1`: the composite z-score in the assay with Albumin (Bos taurus) was 0.34; in [2], 0.0293; in [3] it was -0.0556; in assay [4], 0.437; in [5], 2.38; in assay [6], 0.125. Further, the composite z-score in the assay on Sam68 (KHDRBS1) stood at 1.26; in assay [7], 0.959; in assay [8] it was 0.997; in assay [9], 0.514; in assay [10], 0.885; in [11] it was 0.392. Moreover, the composite z-score in assay [12] was -0.07; in assay [13], 0.727; in [14], 1.68; with Lefty1, 0.994; in assay [16], -0.32. Further, the composite Z-score in [1] was 0.33 (inactive). Moreover, the z-score in [15] was 4.31; in assay [17] it was -2.36 (inactive).
Take `C[C@@H]1CC[C@H]2C(=O)O[C@H](COc3ccc(C(C)(C)C)cc3)CN2[C@H]1c1ccc(Br)cc1`: the composite z-score was 0.673 in the assay with Albumin (Bos taurus); -0.0716 in assay [2]; 0.0776 in assay [3]; -0.113 in assay [4]; -0.231 in [5]; 0.157 in [6]. Also, the composite z-score in the assay with Sam68 (KHDRBS1) is -0.734; in assay [7], 0.0828; in assay [8], -0.212; in assay [9], 2.99; in assay [10], -0.701; in assay [11], -0.0482. Also, the composite z-score in [12] is 0.54; in assay [13], -0.123; in assay [14], 0.0203; in the assay with Lefty1, 0.0924; in [16] it was 0.148. Moreover, the composite Z-score in [1] is 0.458 (inactive). The z-score is 1.87 in assay [15] and -1.36 (inactive) in assay [17].
In the case of `CCCC[C@@H](O)C1=C(C)C[C@H]2C(=O)N(Cc3ccccc3)C(=O)[C@H]2[C@H]1CO`, the composite z-score with Albumin (Bos taurus) is 0.0852; in assay [2], -0.0175; in assay [3], -0.133; in assay [4], -0.215; in assay [5], -0.377; in assay [6], 0.0292. Further, the composite z-score in the assay on Sam68 (KHDRBS1) is 0.241; in [7] it was 0.538; in assay [8], 0.321; in [9], 0.314; in [10], 0.0359; in assay [11] it was -0.0945. In addition, the composite z-score is -0.0897 in assay [12]; 0.438 in [13]; 0.828 in [14]; 0.492 in the assay on Lefty1; -0.423 in assay [16]. Moreover, in assay [1], the composite Z-score is -0.041 (inactive). The z-score in assay [15] is 0.923; in assay [17] it was -0.467 (inactive).
For the compound `CC(C)(C)N1CC=CC23O[C@@H]4C=CCCOC(=O)C4[C@H]2C(=O)N(CCCCCO)[C@@H]3C1=O` (stereo not given in full), the composite z-score in the assay with Albumin (Bos taurus) is 0.568; in assay [2], 0.285; in assay [3], -0.175; in assay [4], 0.874; in assay [5], 0.518; in [6], 0.726. Besides, the composite z-score was 0.598 in the assay with Sam68 (KHDRBS1); -0.503 in assay [7]; -0.339 in [8]; 0.373 in assay [9]; 0.233 in assay [10]; -0.441 in assay [11]. The composite z-score in assay [12] was -1.67; in assay [13], -0.435; in assay [14], -0.51; in the assay on Lefty1, 0.887; in assay [16], 0.671. Also, in [1], the composite Z-score is 0.08 (inactive). In addition, the z-score is 0.678 in assay [15] and -0.789 (inactive) in assay [17].
Turning to `O=C1O[C@@H](c2ccccc2)[C@@H](c2ccccc2)N2[C@@H](c3ccccc3OCCO)[C@]3(C(=O)Nc4ccc(C#CCCO)cc43)[C@@H](C(=O)O)[C@H]12`, the composite z-score in the assay with Albumin (Bos taurus) was found to be 0.682; in assay [2], 1.14; in assay [3], 0.473; in [4] it was 0.58; in [5], 1.51; in assay [6], 0.133. The composite z-score in the assay on Sam68 (KHDRBS1) turned out to be 1.2; in [7], 0.553; in assay [8], 1.15; in [9], 2.14; in [10], 1.18; in [11], 0.459. The composite z-score in assay [12] came out at 0.923; in assay [13], 0.89; in assay [14] it was 0.598; with Lefty1 it was 1.37; in assay [16] it was 0.365. Also, the composite Z-score in assay [1] is 0.215 (inactive). The figures for the z-score in [15] and in assay [17] were -0.406 and -0.703 (inactive), respectively.

The values above are taken from PubChem BioAssay.
